PubChem BioAssay AID485317 (Broad Institute, 2010)
About 11,000 (3.8%) of roughly 290,000 compounds were called active. For the sample, actives were picked, then their nearest neighbours and some compounds at random. A number with no mark means an inactive call.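 The calls were made as follows: active = mean replicate inhibition above about 79%, with every replicate also reaching it (limit read from the data); inconclusive = only one of the two criteria met; inactive = mean below limit and not every replicate reaching it.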

Each compound was assayed against FAD-linked sulfhydryl oxidase ALR (Homo sapiens) (UniProt P55789) (assay: ALR-catalysed DTT oxidation blockers – biochemical, H2O2 detection, HRP-luminol luminescence, single point, primary screen (AID 485317)). Settings: purified ALR, active compounds read high, concentration not given here.
Chain of FAD-linked sulfhydryl oxidase ALR (Homo sapiens) (P55789 whole entry, looked up): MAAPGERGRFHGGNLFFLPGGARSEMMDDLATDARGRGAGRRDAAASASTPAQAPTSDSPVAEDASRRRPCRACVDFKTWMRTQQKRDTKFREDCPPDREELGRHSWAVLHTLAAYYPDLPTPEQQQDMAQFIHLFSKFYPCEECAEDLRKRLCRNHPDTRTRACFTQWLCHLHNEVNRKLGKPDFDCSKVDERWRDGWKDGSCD

Compound	inhibition
CN(CC(=O)NCCc1ccc(S(N)(=O)=O)cc1)CC(=O)Nc1ccc(Cl)cc1	-9.18%
CC(=O)NCc1ccc(-c2csc(NC(=O)CCCc3nc4ccccc4c(=O)[nH]3)n2)cc1	-5.1%
CCCCCCc1ccc(O)cc1O	84.4% (active)
O=C(c1cccs1)N1CCN(C(=O)N2CCOCC2)CC1	5.71%
O=C1C=C(c2cccc(Br)c2)C[C@@H](c2ccc(F)cc2)C1	-0.0525%
COc1cc(NC(=O)c2[nH]cnc2C(N)=O)cc(C(=O)Nc2cccc(C(F)(F)F)c2)c1	-4.54%
CC(C#N)OC(=O)c1cccnc1SCC(=O)Nc1ccc2c(c1)OCO2 (stereo not given)	-10.2%
CCCCN(C(=O)c1ccc2ccccc2c1)c1c(N)n(CCCC)c(=O)[nH]c1=O	-4.16%
COC(=O)c1ccc(COc2ccc(/C=N/NC(=O)C(=O)Nc3ccc(OC)cc3)cc2OC)o1	-5.05%
C[C@H](CO)N1C[C@H](C)[C@@H](CN(C)S(=O)(=O)c2ccc(F)cc2)Oc2ccc(NC(=O)CCC(F)(F)F)cc2C1=O	-3.84%
COc1cc(/C=N/NC(=O)CNC(=O)c2ccncc2)ccc1OC(C)=O	40.7%
O=C(OCc1cc(=O)n2ccsc2n1)C1(c2ccc(Cl)cc2)CC1	-1.54%
Cc1cccc(NC(=O)c2nc(S(=O)(=O)Cc3ccccc3)ncc2Cl)c1	4.68%
NNC(=O)COc1ccc(C2SCCS2)cc1	89.6% (active)
CC(C)Oc1ccccc1C(=O)NC(CO)C(=O)O (stereo not given)	2.33%
CSCC[C@H](NC(=O)N1CCn2c1nc1ccccc12)C(=O)NCc1ccc2c(c1)OCO2	-4.75%
CC(CCc1ccccc1)NC(=O)c1ccc(Br)o1 (stereo not given)	-19.9%
COCCN(Cc1ccccc1)C(=O)Cc1ccc(S(=O)(=O)N2CCOCC2)s1	2.09%
CCc1ccc2ncc(C(=O)c3ccccc3)c(N3CCOCC3)c2c1	97.1% (active)
Cc1cc(C(=O)CC#N)c(C)n1-c1c(C)n(C)n(-c2ccccc2)c1=O	14.7%
CC(=O)Nc1ccc(-c2csc(NC=C3C(=O)OC(C)(C)OC3=O)n2)cc1	98.2% (active)
COc1ccc(NC(=O)CSc2nc(C)cs2)cc1	-14.7%
COc1cccc(N2CCN(C(=O)C3CCCN(S(=O)(=O)c4cnc[nH]4)C3)CC2)c1 (stereo not given)	98.9% (active)
CC1(C)CC[C@]2(C(=O)O)CC[C@]3(C)C(=CCC4[C@@]5(C)CC[C@H](O)C(C)(C)C5[C@H](O)C[C@]43C)[C@@H]2C1 (stereo not given in full)	-9.76%
CCOC(=O)N1CCN(Cc2nc3c(c(=O)n(C)c(=O)n3C)n2Cc2ccccc2)CC1	-3.2%
COc1cc(C(=O)NCc2ccncc2)cc(Br)c1OCc1ccccc1	-6.06%
C/C(=N\NC(=O)c1cccnc1)c1ccc(-c2ccccc2)cc1	-25.7%
COc1cc(/C=C/C(=O)OCC(=O)c2ccccc2)cc(OC)c1OC	3.07%

Compound	inhibition
Cc1cc(Cl)ccc1NNC(=O)c1snnc1C	98.9% (active)
COc1ccc(S(=O)(=O)Nc2ccc(O)c(Sc3nc4ccccc4s3)c2)cc1	17.5%
Cc1cc(Nc2ccc(Br)cc2)nc2ccccc12	-3.49%
Cc1ccnc(SCC(=O)Nc2cccc(S(=O)(=O)N3CCOCC3)c2)n1	-3.28%
Cc1ccccc1N1CCN(CCCOc2ccc3c(C)cc(=O)oc3c2)CC1	-0.584%
O=C(CN1C(=O)c2ccccc2S1(=O)=O)NC1CCCCC1	-2.86%
COc1ccc2ccn(C)c2c1	7.82%
CCOC(=O)c1cc(-c2ccccc2C)n(Cc2cc(C)no2)n1	0.367%
COc1ccc(CNC(=O)COC(=O)c2ccc(C)c(S(=O)(=O)N3CCOCC3)c2)cc1OC	-7.49%
Cc1ccccc1OCC(=O)NNC(=O)c1ccc(-n2cncn2)c([N+](=O)[O-])c1	-24.1%
O=C(O)c1ccccc1CSc1nc2ccccc2s1	98.5% (active)
Clc1ccc(Nc2nc(-c3cccs3)cs2)nc1	-1.13%
O=C(NCc1ccccn1)Nc1ccc(Cl)cc1	-24.3%
O=C(NCCCN1CCOCC1)c1cnn2c(-c3ccccc3)cc(-c3ccccc3)nc12	94.1% (active)
Cc1cccc(OCC(=O)OCC(=O)Nc2ccc(Cl)cn2)c1	0.248%
Cc1cc(/C=C2\SC(=O)N(C)C2=O)c(C)n1-c1cccc(C(=O)O)c1	81.6% (active)
COc1ccc(/C=C2\SC(=O)N(CCC(=O)NC3CCS(=O)(=O)C3)C2=O)cc1 (stereo not given)	-3.27%
CCOc1ccc(NC(=O)CSc2nc3c(c(=O)n2-c2ccccc2OC)SCC3)cc1	93.4% (active)
Cc1cccc(CS(=O)(=O)c2ncc(Cl)c(C(=O)Nc3ccc(F)cc3)n2)c1	98.4% (active)
CCC(CO)Oc1cc(NC(=O)c2cccc3ccccc23)c2ncn(C(C)C)c2c1 (stereo not given)	-21.2%
CCOc1cccc(/C=N/N2C(=O)CSC2=S)c1O	92.9% (active)
CC(OC(=O)c1ccc2noc(-c3ccccc3)c2c1)C(N)=O (stereo not given)	2.68%
O=C(c1ccc(Cl)cc1)c1cnc(Nc2ccccc2)s1	24.8%
O=C(CC(=O)N/N=C\c1ccc(F)cc1)NCCc1ccccc1	38.6%
Cc1cccc(Nc2nnc(SCC(=O)c3c(N)n(C4CC4)c(=O)[nH]c3=O)s2)c1C	-3.29%
CCC(O)C1CCN(Cc2cn(-c3ccc(OC)cc3)nc2-c2cccc(F)c2)CC1 (stereo not given)	-36.1%
C=CC(COCc1ccccc1)N(CC(=O)OC)S(=O)(=O)c1cc(Br)ccc1OC (stereo not given)	-15.6%
